Data from PubChem BioAssay (NCI).
The panel holds about 83,000 compounds, 20% with a hit somewhere; the sample as a whole holds those more often.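 Cells were grown in 96-well plates and exposed to the test compound at a single concentration for 48 hours; results are reported as percent growth, with values below 10 considered active.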 A number with no mark means an inactive call. Calls of active or inactive are those of the source.

test system: SNB-75 CNS; experiment: NCI-60 one-dose screen, 48 h (100 = growth as untreated, 0 = no growth, -100 = all killed); conditions: 10 µM unless noted
Protocol: Growth inhibition of the SNB-75 human tumor cell line is measured as a screen for anti-cancer activity. Cells are grown in 96 well plates and exposed to the test compound for 48 hours. Compounds are tested at a single concentration, which is 10^-5 M for most compounds. The reported endpoint is percent growth (GI% or GIPRCNT), where numbers from 0 - 100% represent growth inhibition, and numbers from -100% - 0 represent cell death. For example, a value of 40 represents 60% growth inhibition. A value of 0 means no net growth occurred over the course of the experiment. A value of -40 indicates 40% of cells at the beginning of the experiment died by the end of the experiment. A value of -100 means all cells are dead at the end of the experiment.
NCI-60 Human Tumor Cell Lines Screen was performed using the standard one-dose NCI protocol, which is described in more detail at https://dtp.cancer.gov/discovery_development/nci-60/default.htm.
Compounds with GIPRCNT values below 10 were considered active. Activity score was based on GIPRCNT using the following formula: […]
Score is 0 for GIPRCNT values of 100 or above, 50 for GIPRCNT values of 0, and 100 for GIPRCNT values of -100.

Point of comparison: `N=c1c2cc(-c3ccccc3)oc2ncn1/N=C/c1ccccc1`, growth 67%. Against it:
- CC(c1ccccc1)N1C(=O)/C(=C/c2csc(C#N)n2)SC1=S (stereo not given) — higher, 85.4%
- CCOC(=O)c1ccc(N/C=C/C(=O)c2ccccc2)cc1 — higher, 97%
- COc1ccc2c(C3=C(c4cn(C)c5ccccc45)C(=O)NC3=O)coc2c1 — lower, 17.6%
- COCCC[C@H]1O[C@@](O)([C@H](C)[C@@H]2CC(OC)C(O)/C=C(C)/C=C(C)/C=C(\C)C(OC3O[C@@H](C)[C@H](O)C(O)[C@@H]3O)C(C)/C=C(C)/C=C(OC)/C=C(\C)C(=O)O2)C(OC)C(O)[C@]1(C)O[C@H]1C[C@@H](O)[C@H](O[C@H]2C[C@](C)(O)[C@H](O)C(C)O2)C(C)O1 (stereo not given in full) — lower, 35.3%
- NC(=O)c1c(NC(=O)c2cccc(C(F)(F)F)c2F)sc2c1CCC(=O)C2 — lower, 40.2%
- COc1cnc2c(c1)C(=O)c1c-2n(CCCn2ccnc2)c(=O)c2cc(OC)c(OC)cc12 — lower, 12.4%
- CC(C)(C)OC(=O)N1CCN(S(=O)(=O)/N=C2\NC(=O)NC2=C(Cl)Cl)CC1 — higher, 99.9%
- COc1ccc(-c2nc3cc(Cl)c(Cl)cc3n2CC(=O)N=Nc2c(O)[nH]c3ccc(Cl)cc23)cc1 — lower, 57.9%
- Cn1nc(Nc2ccccc2)c(C(=O)NN)c1N — higher, 81.6%
- O=c1c2c(O)cccc2oc2c3c(cc(O)c12)O[C@H]1OC=C[C@@H]31 — higher, 85.7%
- O=C(NNc1nc2cc(F)ccc2n2cncc12)c1cnccn1 — higher, 75.1%
- COC(=O)c1c(C(=O)OC)c2n(CC(=O)Nc3cccc4cccnc34)c3ccccc3n2c1C(=O)c1ccc(C)cc1 — higher, 101%
- O=C(/C=C/c1cccc(O)c1)c1ccc(O)cc1 — higher, 103%
- COc1cc(C2=NN(C(C)=O)C(c3ccc(N4CCOCC4)cc3)C2)cc(OC)c1OC (stereo not given) — higher, 96%
- COc1ccc([C@@H]2[C@@H](O)C(=O)N2c2cc(OC)c(OC)c(OC)c2)cc1Cl — lower, 53.4%
- N/C(=N\OC(=O)CSc1nc2ccccc2s1)c1ccc(Cl)cc1 — higher, 88.7%
- COc1ccc(Cn2cc3c(c2-c2ccccc2)CCCc2cnoc2-3)cc1[N+](=O)[O-] — lower, 55.8%
- CCNC(=O)Oc1ccc(/C(=C(/C)c2ccc(Cl)cc2)c2ccc(OCCN3CCCC3)cc2)cc1 — higher, 85.7%
- Cn1c(SC(C(=O)Nc2ccc(F)cc2)c2ccccc2)nc2ccccc2c1=O (stereo not given) — higher, 91.3%
- CNC(=O)c1cc(Oc2ccc3nc(NC(=O)c4cc(C)cc(C)c4)sc3c2)ccn1 — higher, 85.5%
- CCc1ccc(NC(=O)N[C@@H](Cc2cccc(F)c2)C(=O)N[C@@H]2C(=O)N3CCC[C@H]3C(=O)N3CCCC[C@H]3C(=O)N[C@@H](C)C(=O)N3C[C@H](C)C[C@H]3C(=O)O[C@H]2C)c(F)c1 — lower, 20.8%
- COc1ccc2c(C3=C(c4c[nH]c5ccccc45)C(=O)N(O)C3=O)coc2c1 — higher, 105%
- CCOC(=O)c1c(Nc2ccccc2)nn2c(-c3ccc(OC)c(OC)c3)ccnc12 — higher, 68.7%
- Cc1cc(=O)n2nc(-c3c[nH]c4ccccc34)sc2n1 — higher, 99.8%
- O=C(NCCCCCCNC(=O)c1c2c(nc3ccccc13)-c1cccnc1SC2)c1c2c(nc3ccccc13)-c1cccnc1SC2 — lower, 62.9%
- C/C=C/C=C1\C[C@H]2CO[C@H](O2)C1=O — higher, 106%
- NS(=O)(=O)c1ccc(Nc2nc(N/N=C/c3ccc([N+](=O)[O-])cc3)nc(Nc3ccccc3)n2)cc1 — lower, 45.4%
- CCOc1c(C#N)c(Nc2ccc(S(N)(=O)=O)cc2)c(C#N)c2nnc(C)n12 — higher, 91%

In the case of `CN1CCN(Cc2ccc(NC(=O)c3cncc(C#Cc4cnc5ccc(NC6CCOCC6)nn45)c3)cc2C(F)(F)F)CC1`, the growth is reported as -56.8% (active).
With `O=C(NNc1nc2cc(F)cc(F)c2n2cccc12)c1ncccn1` the growth was -7.95% (active).
In the case of `Oc1ccccc1/C=N/Nc1nc(N/N=C/c2ccccc2O)nc(N2CCOCC2)n1`, the growth is reported as -4.09% (active).
In the case of `CC(C)C[C@H]1C(=O)O[C@H](C(C)C)C(=O)N(C)[C@@H](C(C)C)C(=O)O[C@H](C(C)C)C(=O)N(C)[C@@H](C(C)C)C(=O)O[C@H](C(C)C)C(=O)N1C`, the growth is reported as 7.5% (active).
With `CC[C@@](C)(NC(=O)C(C)(C)NC(=O)[C@@H](NC(=O)[C@@H]1CCCN1C(=O)C(C)(C)NC(=O)[C@H](CC(C)C)NC(=O)CNC(=O)C(C)(C)NC(=O)[C@@H](NC(=O)C(C)(C)NC(=O)[C@H](CCC(N)=O)NC(=O)[C@H](C)NC(=O)C(C)(C)NC(=O)[C@H](C)NC(=O)C(C)(C)NC(=O)[C@@H]1CCCN1C(=O)C(C)(C)NC(C)=O)C(C)C)C(C)C)C(=O)N[C@@H](CCC(N)=O)C(=O)N[C@@H](CCC(N)=O)C(=O)N[C@H](CO)Cc1ccccc1` the growth was 3.47% [4.25 µM] (active).
`O=S(=O)(Nc1cc(Cl)c(F)c(Cl)c1)c1ccc(-c2cnc(C3CC3)o2)cc1` was tested, and the growth was -4.2% (active).
In the case of `COc1ccc(C(=O)c2c(N)c(C#N)cn2-c2cccc(OC)c2)cc1`, the growth is reported as -23.4% (active).
For `COc1ccc2c(ccn2C(=O)N2c3ccccc3Sc3ccccc32)c1`, the growth was -3.95% (active).
`CC1OC(O[C@@H]2C(O)C(CO)OC(O[C@H]3COC(O[C@H]4CC[C@]5(C)[C@H]6CC[C@]78OC[C@@]9(CC[C@](C)(C=O)C[C@H]97)[C@H](O)C[C@@]8(C)[C@]6(C)CC[C@H]5C4(C)C)[C@@H](OC4OC(CO)[C@@H](O)[C@@H](O)[C@@H]4O)[C@@H]3O)[C@H]2OC2OC[C@@H](O)[C@@H](O)[C@@H]2O)[C@@H](O)[C@@H](O)[C@H]1O` (stereo not given in full) was tested, and the growth was -65.2% (active).
In the case of `CCOC(=O)c1nn(-c2ccccc2)c(=O)c2c(N)c(C#N)c(-c3cccs3)cc12`, the growth is reported as -8.81% (active).

Molecule `CC(=O)NC(C)(C)C(=O)N[C@@H](C)C(=O)NC(C)(C)C(=O)N[C@@H](C)C(=O)NC(C)(C)C(=O)N[C@@H](C)C(=O)N[C@@H](CCC(N)=O)C(=O)NC(C)(C)C(=O)N[C@H](C(=O)NC(C)(C)C(=O)NCC(=O)N[C@@H](CC(C)C)C(=O)NC(C)(C)C(=O)N1CCC[C@H]1C(=O)N[C@H](C(=O)NC(C)(C)C(=O)NC(C)(C)C(=O)N[C@@H](CCC(N)=O)C(=O)N[C@@H](CCC(N)=O)C(=O)N[C@H](CO)CC1CCCCC1)C(C)C)C(C)C` has a growth of 19.7% [5 µM].
